Source: PubChem (several laboratories)
The list is not random: actives were taken first. Their share in the collection is about 1.6%.
CCHF vOTU inh: blocks the CCHF virus ovarian tumor domain protease; CCHFV vOTU protease, Pep-AMC fluorescence; inhibition, % at 11.5 µM; hit rate 0.55% among 370,000; AID 651958; in the data active = inhibition above about 30%; note: 0% = vehicle wells with enzyme and 100% = no enzyme wells
Sa RN4220 lethal: kills Staphylococcus aureus RN4220; S. aureus RN4220 growth, OD600, 16 h; inhibition, % (concentration not given with the values); hit rate 0.33% among 330,000; in the data active = inhibition above about 85%;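 note: plate controls were untreated cells for no effect and reference antibiotic for full effect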
ugtP null kill: growth inhibition of S. aureus ugtP deletion strain; S. aureus RN4220 ugtP deletion, OD600 growth, 16 h; growth inhibition, % (no concentration beside the values); hit rate 0.54% among 330,000; in the data active = growth inhibition above about 68%;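 note: plate controls were untreated wells for no effect and antibiotic for full effect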
BJeLR viability: kills HRASV12-expressing BJeLR cells; hit rate 0.17% among 300,000; inhibition, % (no concentration beside the values); AID 1554; BJeLR (HRASV12) viability, CellTiter-Glo ATP luminescence, 48 h; in the data active = inhibition above about 50%; inconclusive = no clear call, values can overlap the other calls
PfHsp40 rescue: restores yeast growth despite PfHsp40 toxicity; growth rescue, % at 12.5 µM; hit rate 0.68% among 340,000; AID 504582; S. cerevisiae expressing PfHsp40, growth rescue, ATP luminescence; in the data active = growth rescue above about 28%, passing the limit was not always enough; inconclusive = no clear call, values can overlap the other calls;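 note: yeast W303a lacking pdr1 and pdr3 grown in galactose medium; growth measured after three days at 30 °C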
* = called active by the depositor; ? = inconclusive; . = no result shown; + = active, no number.

SMILES	CCHF vOTU inh	Sa RN4220 lethal	ugtP null kill	BJeLR viability	PfHsp40 rescue
OC(CNCC(c1ccc(Cl)cc1Cl)c1c[nH]c2ccccc12)c1ccccc1 (stereo not drawn)	9	100*	97*	7	1
CCNC(=S)NNC(=O)c1cc(-c2ccccc2C)nc2ccccc12	.	4	6	14	1
CCCCN(CC)S(=O)(=O)c1ccc(C(=O)Nc2nnc(-c3cccs3)o2)cc1	.	93*	95*	3	.
CCC(Oc1ccc(Br)cc1Cl)C(=O)Nc1nnc(C2CC2)s1 (stereo not drawn)	6	-2	-13	-6	60*
CCC(C)C(NC(=O)OC(C)(C)C)c1nnc(SCc2c(C)[nH]c(=O)[nH]c2=O)o1 (stereo not drawn)	.	7	0	.	.
Cc1ccc(S(=O)(=O)Nc2ccc(Br)cc2C(NCC(=O)O)c2ccccc2)cc1 (stereo not drawn)	8	12	-28	11	0
C=CCC1(O)C(=O)Nc2ccccc21 (stereo not drawn)	8	3	-1	-3	55*
CC(C)CCOP(=O)(c1ccc(N(C)C)cc1)C(O)c1ccccc1F (stereo not drawn)	6	5	-7	3	1
Cc1ccc(S(=O)(=O)N2[C@@H](c3ccc(C(C)(C)C)cc3)C(C(=O)O)=CC[C@H]2c2ccc(Cl)c(Cl)c2)cc1	19	100*	95*	.	3
COc1ccc(C(C)=NN2C(C)CCCC2C)c(OC)c1 (stereo not drawn)	.	2	4	.	.
CN(CCOc1ccc(Cl)c(Cl)c1)Cc1ccccc1	-8	5	18	-11	36*
CC(=NNC(=O)c1nnn(-c2nonc2N)c1COc1ccccc1)c1ccccc1Cl	.	1	-12	.	.
C[C@@H](C[C@@H](O)[C@H](O)C(C)(C)O)[C@@H]1CC[C@]2(C)C3=CC[C@H]4C(C)(C)C(=O)CC[C@]4(C)[C@H]3CC[C@@]12C	-3	.	.	3	-2
CCn1cc(C(=O)O)c(=O)c2cc(F)c(N3CCN(C(=S)NC(=O)c4ccc(F)c(F)c4)CC3)cc21	-15	100*	100*	-9	-1
CC(CC(=O)Nc1ccc([N+](=O)[O-])cc1)=NNC(=O)c1ccccc1O	.	9	-3	.	.
O=C(NN=Cc1ccc([N+](=O)[O-])o1)c1cc(-c2cccc(Br)c2)nc2ccccc12	.	115*	100*	.	.
O=C(NCc1ccccc1)c1ccc2nccnc2c1	-3	2	0	5	31*
CCN1C[C@]2(COC)CCC(O)[C@@]34C5CC6C(OC)C[C@@](O)(C5C6OC)[C@@](O)(C(OC)C23)C14 (stereo partly drawn)	.	2	-3	.	.
COC(=O)c1ccc(C(c2c(C)[nH][nH]c2=O)c2c(C)[nH][nH]c2=O)cc1	-6	2	6	15	0
COCCCNC(=S)NN=Cc1ccc(O)cc1	.	3	-4	.	.
CCCC(=O)N1CCN(c2ccc(NC(=S)NC(=O)c3cccc(C)c3)cc2)CC1	-11	94	+	5	10
CCCCN1C(=N)N([C@@H](CCC)CN2CCC[C@H]2CN2C(N)=NC[C@H]2CC(C)C)C[C@H]1Cc1ccccc1	1	-2	6	.	1
CC(C)CCC(O)[C@](C)(O)C1CC[C@@]2(O)C3=CC(=O)C4CC(O)C(O)C[C@]4(C)C3CC[C@]12C (stereo partly drawn)	.	15	9	.	.
Oc1cccc2ccc(/C=C/c3ccccc3Br)nc12	8	90*	92*	38	1
Cc1ccc(C[n+]2ccccc2)cc1	-8	-16	-4	12	0
SMILES	CCHF vOTU inh	Sa RN4220 lethal	ugtP null kill	BJeLR viability	PfHsp40 rescue
CC(=NNC(=O)c1c[nH]c2ccccc12)c1ccco1	.	3	2	.	.
CCC(C)c1ccc(NC(=O)CC(C)=NNC(=O)c2cnccn2)cc1 (stereo not drawn)	.	7	5	.	.
O=C(NC(C1CC1)C1CC1)C1CCC(=O)N(CCCN2CCCC2=O)C1 (stereo not drawn)	4	2	3	2	36*
C#CCOCCOCCOCCNc1nc(N2CCOCC2)nc(N2CCN(C(=O)C(CCCCN)n3cc(C(N)CO)nn3)CC2)n1 (stereo not drawn)	.	8	0	.	.
Cc1ccc(Oc2ccc(NC(=O)CSc3n[nH]c(N)n3)cc2)cc1	-4	1	91*	-12	-1
Cc1ccc(-c2nc(Nc3cccc(O)c3)c3ccccc3n2)cc1	0	61	67	-18	30*
Cc1cc(=O)oc2c1ccc1oc(C(=NO)c3ccccc3)c(C)c12	.	-2	-36	.	.
NC1=NC[C@H](Cc2ccc(O)cc2)N1CCCCC1CCCCC1	10	100*	100*	18	0
FC(F)Sc1ccc(NC(=S)NC(c2ccccc2)c2ccccc2)cc1	3	99*	100*	-4	4
CC(=O)Oc1c(C)c2c3c(c1OC(C)=O)[C@@H](C)CC[C@@H]3[C@@H](C)C[C@H]2C=C(C)C	7	-10	86*	.	2
